# From PubChem BioAssay (NCI)
# Compounds without any hit were thinned out: in the full panel of roughly 83,000, 20% have a hit.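 Cell lines were cultured in 96-well plates, exposed to a single compound concentration, and assessed for percent growth 48 hours later.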 Values without a mark were called inactive. Activity calls are given as the source filed them. Rule for the calls: active = growth percent below 10; inactive = the rest.
# System: HL-60(TB) leukemia
# Test: NCI-60 one-dose screen, 48 h (100 = growth as untreated, 0 = no growth, -100 = all killed)
# Conditions: 10 µM unless noted
row,SMILES,growth
1,CC(C)c1ccc(-n2c(=S)[nH]c3sc4c(c3c2=O)CCC(=O)C4)cc1,75.4%
2,NCC(=O)NC(CC(=O)O)C(=O)O (stereo unspecified),90.7%
3,COc1ccc(C2(O)CCCCC2)cc1,95.6%
4,COc1ccc(C2C=C(c3ccc(Cl)c(Cl)c3)N=C3SC(C)=CN32)cc1 (stereo unspecified),83.3%
5,O=C1C2=C(CCN(Cc3ccccc3)C2)N2CCN=C2N1Cc1ccc(C(F)(F)F)cc1,20.4%
6,Cc1csc(NC(=O)c2sc3nc(-c4cccs4)ccc3c2N)n1,105%
7,COc1cc(C)c2sc3ccccc3c(=O)c2c1NCCN(C)C,61.2%
8,CCOC(=O)C1C(=O)NC(C(=O)OCC)(C(=O)OCC)C1CC (stereo unspecified),106%
9,N=C(N)c1ccc(-c2ccc(-c3cc(Cl)cc(Cl)c3)s2)s1,-67.9% (active)
10,O=C1c2ccccc2C(=O)c2sc(Nc3cccc(Cl)c3)nc21,-18.7% (active)
11,O=C(/C=C\c1ccc2c(c1)OCO2)/C=C/c1ccc2c(c1)OCO2,42.8%
12,CC(=O)c1ccc(NS(=O)(=O)c2ccc([N+](=O)[O-])cc2)cc1,90.3%
13,C/C(=N\NC(=O)CSc1nc2ccccc2c(=O)n1CCc1ccc(S(N)(=O)=O)cc1)c1ccc(Br)cc1,66.3%
14,Nc1nc(N)c2nc3c(nc2n1)CCCCCCCCCC3,33.4%
15,COc1ccc2c(c1)C(=O)/C(=C/c1ncc([N+](=O)[O-])n1C)O2,-7.47% (active)
16,CCCCCCCCCCC(CN(CC)CC)C(O)c1ccccc1 (stereo unspecified),44.7%
